Bioassay records as filed in PubChem.
Compounds with a hit are over-represented: about 11% of the library has one in this group of screens.
SW480 rerep: A quantitative high throughput screen for small molecules that induce DNA re-replication in SW480 colon adenocarcinoma cells. SW480 DNA re-replication, Hoechst DNA content imaging, 48 h. Potency, µM (highest dose often 46.1 µM), for inactives: top-dose re-replication activation, usual class: activators. actives 1.8% (n = 340,000). AID 624297, 2012; note: potency is the fitted concentration of half-maximal effect; % of control where 0% means no effect; nearly all actives have a fitted effect of over 55% in size
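First, 250 cells per well were seeded. Next, compound or vehicle (23 nL) was pinned in, plates sat 48 hr at 37 C. Finally Hoechst was added for 40 min before fluorescence scanning.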
RORg inh: qHTS for inhibitors of ROR gamma transcriptional activity | actives 5.4% (n = 310,000) | AID 2551, 2010 | Potency, µM (highest dose often 53.6 µM), without a hit: at the highest dose activity change, negative = inhibition, hits mostly inhibitors | Drosophila S2 Gal4-RORgamma UAS-luciferase reporter, 20 h | Nuclear receptor ROR-gamma (Mus musculus), P51450; note: potency is the fitted concentration of half-maximal effect; % is set by controls: 0 for no effect and ±100 for the full control effect; nearly all actives have a fitted effect of over 60% in size
Target sequence (P51450 whole entry, looked up, the tested form may be a part): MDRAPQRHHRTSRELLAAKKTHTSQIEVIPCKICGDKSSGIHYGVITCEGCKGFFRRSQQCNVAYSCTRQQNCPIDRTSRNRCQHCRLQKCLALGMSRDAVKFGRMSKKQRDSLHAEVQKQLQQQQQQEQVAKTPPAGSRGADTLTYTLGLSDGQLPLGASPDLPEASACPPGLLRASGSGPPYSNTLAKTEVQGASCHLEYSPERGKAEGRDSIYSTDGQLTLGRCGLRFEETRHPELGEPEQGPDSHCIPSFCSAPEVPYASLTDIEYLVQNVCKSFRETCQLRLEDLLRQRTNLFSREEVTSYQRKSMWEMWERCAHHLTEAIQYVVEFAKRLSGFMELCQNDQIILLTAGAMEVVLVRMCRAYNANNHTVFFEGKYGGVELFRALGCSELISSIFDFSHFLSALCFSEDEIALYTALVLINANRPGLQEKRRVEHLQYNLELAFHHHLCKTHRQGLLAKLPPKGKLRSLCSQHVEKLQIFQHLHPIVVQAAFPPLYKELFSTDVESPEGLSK
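Compounds are pin-transferred onto Drosophila Schneider cells expressing a copper-inducible Gal4–ROR gamma transactivation domain fusion. After 1 hr, copper sulfate is added to 700 uM final; luciferase is read 20 hr later.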
MCF10A rereplic: A quantitative high throughput screen for small molecules that induce DNA re-replication in MCF 10a normal breast cells | MCF 10A DNA re-replication, Hoechst nuclear intensity, 48 h | Potency, µM (doses to about 46.1 µM), without a hit: top-dose activity, positive = re-replication, hits mostly activators | actives 2.9% (n = 350,000); note: potency is the fitted concentration of half-maximal effect; % of control where 0% means no effect; nearly all actives have a fitted effect of over 50% in size
IL1B secr inh: qHTS for Inhibitors of Inflammasome Signaling: IL-1-beta AlphaLISA Primary Screen; actives 4.7% (n = 360,000); activity change, % at 57.5 µM; AID 743279, 2014; THP-1 LPS/ATP IL-1B secretion, AlphaLISA, 16 h; hits give low values; in the data active = activity change below about -50%; inconclusive = mostly about -30% to -49%; note: % is set by controls: 0 for no effect and ±100 for the full control effect
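THP-1 cells pretreated 1 hr with compounds (up to 57.5 uM final), then stimulated with LPS (250 ng/mL final) plus ATP (1.25 mM final); secreted IL-1B measured by AlphaLISA after 16 hr, decreased signal indicating inhibition.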
Gal4-VP16 FLuc: VP16 counterscreen qHTS for inhibitors of ROR gamma transcriptional activity | Drosophila S2 Gal4-VP16 UAS-luciferase, luminescence, 20 h | Potency, µM (titrated, usually from 53.6 µM), without a hit: at the highest dose activity, negative = inhibition, actives largely listed as inhibitors | actives 3.5% (n = 310,000);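 note: Gal4-VP16 expression switched on by copper sulfate through the metallothionein promoter; potency is the fitted concentration of half-maximal effect; % is set by controls: 0 for no effect and ±100 for the full control effect; nearly all actives have a fitted effect of over 50% in size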
Active calls of the source: *; i = inactive; ? = inconclusive; / = not tested or not shown; ! = not active in a repeat; [ ] = remark or other dose. Unless noted, calls come from the whole dose curve; as a rule, active = well fitted curve in the direction sought with a large enough effect; inconclusive = small, poorly fitted or top-dose-only effect, or another doubt; inactive = no such curve, though single readings can be large; an effect the other way counts as inactive or inconclusive.

SMILES	SW480 rerep	RORg inh	MCF10A rereplic	IL1B secr inh	Gal4-VP16 FLuc
COc1ccc(/C=C/C(=O)CC(=O)/C=C/c2cccc(O)c2OC)cc1O	/	6.3µM*	/	/	4%
Cc1ccccc1-n1c(Cn2c(=O)sc3ccccc32)nnc1SCC(=O)N1CCCC1	9%	-1%	5%	-7	2%
CC(C)CCCC(C)C1CCC2C3CC(=O)[C@H]4CC(O)CC[C@]4(C)C3CC[C@@]12C (some centres not stated)	/	-4%	/	/	-8%
C/C(=N/NC(=O)c1cc2ccccc2cc1O)c1ccco1	?	?	?	0	?
COc1cccc(NC(=O)CN(C)C(=O)c2cn(-c3ccccc3)nc2-c2cccnc2)c1	7%	/	2%	0	/
CCNC(=S)NNc1nnc(-c2ccccc2)c(-c2ccccc2)n1	-2%	13µM*	-15%	-4	?
CC12CCC(=O)N1C(C(=O)Nc1nc3ccc(S(C)(=O)=O)cc3s1)CS2 (configuration not stated)	-27%	9%	11%	-1	-8%
CCOC(=O)C1=C(O)/C(=C/c2ccc(-c3ccccc3C(=O)O)o2)SC1=Nc1ccc(C)cc1	?	-11%	13µM*	?	-20%
CN=C1S/C(=C\c2ccc(SC)cc2)C(=O)N1C	5%	-24%	2%	-17	-1%
Cc1cc(-c2nnc(SCC(=O)N3C(C)CCCC3C)o2)no1 (configuration not stated)	6.5µM*	4%	?	18	-12%
O=C(/C=N/O)NCCCCNC(=O)/C=N/O	/	-13%[10 µM]	/	/	-8%[10 µM]
Brc1cccc(/C=N/Nc2nc(N3CCCCC3)nc(N3CCCCC3)n2)c1	/	-5%	/	/	0%
O=C(Nc1ccc(OCC(=O)N2CCOCC2)cc1)c1ccccc1F	7%	?	4%	19	?
CC1=CC(C)(C)N=C(Nc2ccc(C)cc2)S1	?	?	?	-65*	-2%
Cc1csc(-c2cc(C(=O)NCc3ccc(F)cc3)n[nH]2)c1	/	/	/	-26	/
Cc1cc(C)cc(NC(=S)/N=C(\N)Nc2nc(C)c3ccccc3n2)c1	?	2µM*	-46%	2	3.2µM*
COCCN(CCOC)S(=O)(=O)c1ccc(C(=O)Nc2nnc(CSC)o2)cc1	-5%	5µM*	8%	-5	13µM*
CCOC(=O)C1(Cc2ccccc2Cl)CCN(C(=O)CN2CCOC2=O)CC1	-6%	5%	-17%	14	-15%
CCN(C(=S)Nc1cc(S(=O)(=O)N2CCOCC2)ccc1Cl)c1cccc2ccccc12	19%	?	?	9	22µM*
N#CCCN(Cc1ccccc1)C(=S)NC(=O)c1ccccc1	?	0.35µM*	26%	27	0.71µM*
Cc1cccn2cc(-c3ccccc3)nc12	-5%	11µM*	-6%	7	-26%
C[C@H]1[C@@H](O)[C@@H](C)\C=C/C=C\C=C/C=C\C=C/C=C\C=C/[C@@H](O[C@H]2O[C@@H](C)[C@@H](O)[C@@H](N)[C@@H]2O)C[C@@H]2O[C@](O)(C[C@@H](O)C[C@@H](O)[C@@H](O)CC[C@@H](O)C[C@@H](O)CC(=O)O[C@H]1C)C[C@@H](O)[C@H]2C(=O)O (stereo in doubt)	/	23%[16.9 µM]	/	/	-9%[17 µM]
COc1cc2nc(N(CCCN(C)C)C(=O)c3ccc(S(=O)(=O)N4CCc5ccccc5C4)cc3)sc2cc1OC	?	/	9%	-96*	/
O=C(COc1ccc(-c2ccccc2)cc1)NNC(=O)Nc1ccccc1	-6%	/	15%	3	/
Cc1cccc(-n2c(=O)c(C#N)cc3c(=O)n4ccccc4nc32)c1	16µM*	-5%	?	-13	13%
SMILES	SW480 rerep	RORg inh	MCF10A rereplic	IL1B secr inh	Gal4-VP16 FLuc
CN(C(=O)c1ccc2c(c1)OCO2)C1(C)CCS(=O)(=O)C1 (configuration not stated)	-32%	/	-10%	7	/
COc1ccc(NS(=O)(=O)c2cc(NC(=O)c3ccc(=O)[nH]c3)ccc2N2CCCC2)cc1	?	-9%	?	73	-1%
CCN(CC)c1ccc(NC(=S)NCC2CCCO2)cc1 (configuration not stated)	-2%	14µM*	-3%	25	13µM*
Nc1ccccc1N=c1ssnc1Cl	?	-40%	6%	21	-20%
CC(=O)CCSc1ncnc2sc(-c3ccccc3)cc12	7%	-4%	10%	-91*	6%
C=C1C(=O)O[C@@H]2C[C@@H](C)[C@@H]3C=CC(=O)[C@@]3(C)[C@@H](OC(C)=O)[C@H]12	?	1.3µM*	1.2µM*	?	1.3µM*
CC(C)(C)c1cc(Br)ccc1OCC(=O)Nc1ncn[nH]1	-3%	3.5µM*	?	8	18µM*
